For 40 compounds, growth results are on record in PubChem BioAssay (NCI).

Where “and” joins values, the source holds several entries; their conditions need not be identical. Equal values may be shown once. Compounds without any hit were thinned out: in the full panel of roughly 83,000, 20% have a hit.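 For each line, cells grew in 96-well plates with the test compound present at a single concentration for 48 hours.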 Values without a mark were called inactive. Calls of active or inactive are those of the source. The calls were made as follows: active = growth percent below 10; inactive = the rest.

This test deals with MDA-MB-468 breast. Briefly: NCI-60 one-dose screen, 48 h (100 = growth as untreated, 0 = no growth, -100 = all killed). Particulars: 10 µM unless noted.
Consider `Nc1c(C(=O)Nc2cccc(Cl)c2)sc2nc3c(cc12)CCCC3`, for which the growth was 74.2%.

`CCCCCCCCCCCC(=O)OCCNC(=O)C[n+]1ccccc1`: the growth was 101%.

Consider `O=C(CN1CCOCC1)Nc1ccc2ncnc(Nc3ccc(Oc4cccc(F)c4)c(Cl)c3)c2c1`, for which the growth was -17.1% (active).

As for `O=C(O)/C=C\C(=O)Nc1cccc2ccccc12`, the growth was 92.2% and 111%.

For `c1ccc(-c2nc(N3CCNCC3)c3nc(-c4ccccc4)oc3n2)cc1`, the growth is -37.2% (active).

As to `CC[n+]1ccc2c(c1)C(=O)c1nccc3c1c-2nc1ccccc13`, the growth was -52.3% (active).

As for `CN(C)CCC(=O)Nc1ccc(-n2cc(-c3cccc(NC(=S)Nc4cccc(-c5cn(-c6ccc(NC(=O)CCN(C)C)cc6)nn5)c4)c3)nn2)cc1`, the growth is -9.56% (active).

Consider `COc1cc2cc(C(=O)Nc3ccccc3)c(N)nc2cc1OC`, for which the growth was -81.5% (active).

Consider `CCC(=O)Oc1ccc(/C=N/NC(N)=S)nc1`, for which the growth was 18.7%.

On to `CCCCSc1cc(C)nc(N)n1`, for which the growth was 95.8%.

Turning to `Cc1ccc(S(=O)(=O)OC[C@]23CCC(C)(C)C[C@H]2C2=CC[C@@H]4[C@@]5(C)CCCNC(C)(C)[C@@H]5CC[C@@]4(C)[C@]2(C)CC3)cc1`, the growth is -35.1% (active).

For the compound `Cc1nc2sc(C(=O)Nc3cccc(Br)c3)c(N)c2cc1C(O)c1ccccc1` (stereo not given), the growth is 11.9%.

Regarding `Cc1ccc2c(c1)C(C)Cc1c(N(C)C)ncnc1N2C` (stereo not given), the growth was 13%.

With `CCCCCCOC(=O)CC1=C(C)/C(=C/c2[nH]c(-c3ccc[nH]3)cc2OC)N=C1C`, the growth is -59.7% (active).

In the case of `CCc1ccccc1C(=O)N(CC)CC`, the growth is 116%.

For the compound `CCOC(=O)c1c(C)c2c(n1Cc1ccccc1)CSCC2=O`, the growth is -9.03% [100 µM] (active).

As to `CCc1c(Cl)nc(N)nc1Nc1ccc(C)c(C)c1`, the growth is 83.2%.

`C[C@H]1[C@H](C)CC[C@]2(CO)CC[C@]3(C)C(=CC[C@@H]4[C@@]5(C)Cc6c([nH]c7ccccc67)C(C)(C)[C@@H]5CC[C@]43C)[C@H]12`: the growth was 77.8%.

For the compound `COc1ccc2c(c1)c(-c1nn3cc(-c4cccs4)nc3s1)cn2C`, the growth was 71.5%.

Turning to `Brc1cccc(/C=N/Nc2nc(N/N=C/c3cccc(Br)c3)nc(N3CCOCC3)n2)c1`, the growth was 1.09% (active).

On to `COc1cc(Cn2c(-c3ccccc3)cc3c2-c2oncc2CC3)cc(OC)c1`, for which the growth was -21.4% (active).

As for `COc1ccc(/C=C2/SC(=S)NC2=O)c(OC)c1OC`, the growth is 65.4%.

With `COc1cccc(Oc2ccccc2NC(=O)CNC(=O)c2cccc3ccccc23)c1`, the growth was 12.1% [5 µM].

In the case of `Cc1nc2scc(-c3ccccc3)n2c(=O)c1CCO`, the growth was 101%.

On to `Clc1ccc2c(NCCCn3cnc4c(N5CCCC5)nc(Cl)nc43)ccnc2c1`, for which the growth is 107%.

Regarding `CCOC(=O)c1ccccc1OC(=O)NNc1ccccc1`, the growth is 83.2%.

For `O=[N+]([O-])c1cc(Br)c2cccc3c2c1CC3`, the growth was 97.3%.

In the case of `CC(C)[O-].CC(C)[O-].CN(CCN(C)Cc1cc(F)cc(F)c1[O-])Cc1cc(F)cc(F)c1[O-].[Ti+4]`, the growth is -36.8% (active).

Regarding `CCCOc1cc2ccccc2cc1C(=O)Nc1nc(N)c2c(ccc3nccc32)[nH]1`, the growth is -64.7% (active).

Take `O=C1CCc2ccccc2N1`: the growth was 98.8%.

Take `COc1ccc(-c2csc(NC(=O)N3CCN(c4cc5c(cc4F)c(=O)c(C(=O)O)cn5C4CC4)CC3)n2)cc1`: the growth is -2.96% (active).

Take `Nc1n[nH]c2cc(F)c([C@@H]3Nc4c(F)cc5[nH]ncc5c4[C@H]4C5CCC(C5)[C@@H]34)cc12` (stereo not given in full): the growth was -0.149% (active).

As to `COc1ccc(-c2cc(-c3nnc(SCC(=O)Nc4ccc(C(C)=O)cc4)n3-c3ccccc3)c3ccccc3n2)cc1OC`, the growth was 111%.

`CC(=O)/C(Cc1ccccc1)=N/O`: the growth was 99.1%.

As for `COc1ccc(/C(C)=N/NC(=O)CSc2nc3ccccc3c(=O)n2CCc2ccc(S(N)(=O)=O)cc2)cc1`, the growth was 33.8%.

As for `C=C1C(=O)O[C@H]2[C@H]1CC/C(COC(=O)CCC(=O)NCCOCCOCC(=O)Nc1ccc(OC)c(C(N)=O)c1O)=C\CC[C@@]1(C)O[C@@H]21`, the growth was -17.5% (active).

Take `COc1ccc2[nH]cc(-c3nc(N)nnc3-c3cn(C)c4ccc(Br)cc34)c2c1`: the growth is -31.3% (active).

`CCOC(=O)C(CCC(C)C)C(=O)OCC`: the growth is 105%.

On to `CN1c2ccccc2[C@]2(Cc3ccccc3)Cc3ccccc3N[C@H]12`, for which the growth was 115%.

`O=c1[nH]c(=S)[nH]n1C(=S)n1[nH]c(=S)[nH]c1=O`: the growth was 92.5%.
